According to PubChem BioAssay (NCI):
This is part of a sample that, as a whole, favours compounds with a hit. Of some 83,000 tested, about 20% had one in any assay.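 Values shown are percent growth following 48 h exposure of cells in 96-well plates to a single concentration of compound; below 10 was considered active.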 Values without a mark were called inactive. Active and inactive are the calls of the source.

Experiments:
Test in all cases: NCI-60 one-dose screen, 48 h (100 = growth as untreated, 0 = no growth, -100 = all killed)
Conditions in all cases: 10 µM unless noted
T-47D breast = test system: T-47D breast
BT-549 breast = test system: BT-549 breast
MDA-MB-435 melanoma = test system: MDA-MB-435 melanoma
SW-620 colon = test system: SW-620 colon
MCF7 breast = test system: MCF7 breast
HCT-116 colon = test system: HCT-116 colon
HCC-2998 colon = test system: HCC-2998 colon
KM12 colon = test system: KM12 colon

Row | Compound | growth (T-47D breast) | growth (BT-549 breast) | growth (MDA-MB-435 melanoma) | growth (SW-620 colon) | growth (MCF7 breast) | growth (HCT-116 colon) | growth (HCC-2998 colon) | growth (KM12 colon)
1 | O=C(Nc1cccc(-n2cc(-c3ccncc3)c(-c3ccc(Cl)c(O)c3)n2)c1)c1ccc(N2CCOCC2)c(C(F)(F)F)c1 | 69.4% | 63.6% | 35.2% | 6.29% (active) | 60.6% | 29.7% | 56.4% | 30.6%
2 | CN(CCCCCl)P(=O)(OCc1ccc([N+](=O)[O-])o1)C(F)(F)C[C@H](NC(=O)CNC(=O)c1ccc(N=[N+]=[N-])cc1)C(=O)NCCc1ccc(O)cc1 (stereo partly drawn) | 90.5% | 79% | 41.5% | 37.6% | 61.6% | 78.4% | 98.4% | 91.1%
3 | COc1ccncc1S(=O)(=O)NC(=O)Nc1ccc(Cl)c(Cl)c1 | 78.1% | 111% | 100% | 99.6% | 105% | 91.7% | 101% | 91.9%
4 | CCOC(=O)NNC(=S)Nc1ccccc1 | 113% | 103% | 94.9% | 110% | 100% | 104% | 117% | 106%
5 | Clc1ccc(-c2nc3ccccc3s2)cc1Cl | 61.3% | 97.4% | 121% | 82.6% | 67.8% | 99% | 93.9% | 97.1%
6 | COc1ccccc1CNCCCN1C(=O)c2ccc3c4c(ccc(c24)C1=O)C(=O)N(CCCNCCCCNCCCN)C3=O | -36.4% (active) | -22.1% (active) | -13.4% (active) | -36.5% (active) | -38.4% (active) | -2.94% (active) | -39% (active) | -18.7% (active)
7 | COC(OC)c1ccccc1 | 99.4% | 92.4% | 102% | 114% | 99% | 98.5% | 93.6% | 112%
8 | CCCCN(CCCC)c1ccc(C(=N)c2ccc(N(CCCC)CCCC)cc2)cc1 | -31.3% (active) | -7.68% (active) | -72.4% (active) | -84% (active) | -85.5% (active) | -99.9% (active) | -96.7% (active) | -95.1% (active)
9 | COc1ccc(/C=C\c2cc(OC)c(OC)c(OC)c2)cc1OC(=O)c1cccc(Cn2cc(CCOC(=O)c3cccc(Cn4nnc5c4C(=O)c4ccccc4C5=O)c3)nn2)c1 | 67.6% | 27% | -36.3% (active) | 27.8% | 8.36% (active) | 6.52% (active) | 17.6% | 9.04% (active)
10 | COC(=O)C(Sc1ccc(Cl)cc1)C1SC(=S)N(Cc2ccccc2)C1=O (stereo not drawn) | 81.7% | 84.1% | 90.4% | 98.3% | 77.2% | 89.7% | 103% | 99.6%
11 | COc1ccc(CNCCCN2C(=O)c3ccc4c5c(ccc(c35)C2=O)C(=O)N(CCCNCCCCNCCCN)C4=O)c(OC)c1OC | -44.4% (active) | 60.4% | -39.1% (active) | 10.8% | -19.7% (active) | 6.94% (active) | -3.52% (active) | 21.2%
12 | COc1ccc(C2CC(c3ccc(OC)cc3OC)=NN2c2ccc(S(N)(=O)=O)cc2)cc1 (stereo not drawn) | 63.9% | 76.7% | 103% | 101% | 86% | 62.8% | 121% | 86.4%
13 | C=COC(=O)CCCCCCCCC | 110% | 108% | 106% | 99.1% | 101% | 109% | 101% | 106%
14 | CCN1CCN(c2nc(NNC(=O)c3ccccc3)nc(N3CCN(C(c4ccccc4)c4ccccc4)CC3)n2)CC1 | 40.7% | 79.1% | 60.2% | 5.78% (active) | 28.9% | 20.2% | 31.7% | 58.4%
15 | COc1cc(-c2nn(-c3cccc(NC(=O)Nc4ccc(Cl)c(Cl)c4)c3)cc2-c2ccncc2)ccc1Cl | 2.98% (active) | 6.23% (active) | -45.8% (active) | 13.4% | 1.73% (active) | 8.67% (active) | 2.84% (active) | 1.3% (active)
16 | COc1ccc(C(=O)NC(=O)Nc2cc3c(cc2F)/C(=C/c2[nH]c(C)c(CCC(=O)O)c2C)C(=O)N3)c(F)c1 | 47.8% | 25.2% | 36.8% | 26.6% | 41.7% | 37% | 50.3% | 11.7%
17 | C=C(C)[C@@H]1CC[C@]2(C(=O)N3CCNCC3)CC[C@]3(C)[C@H](CC[C@@H]4[C@@]5(C)C/C(=C/c6ccncc6)C(=O)C(C)(C)[C@@H]5CC[C@]43C)[C@@H]12 | 102% | 105% | 105% | 109% | 79.7% | 102% | 109% | 109%
18 | C=C1CC2(OC1=O)C(=O)N(CCCN1C(=O)C3(CC(=C)C(=O)O3)c3ccccc31)c1ccccc12 (stereo not drawn) | 4.15% (active) | 33.5% | -17.1% (active) | -67.4% (active) | -18.9% (active) | -8.31% (active) | 86.2% | 72.9%
19 | Cc1ccc(-c2cc3nc(-c4ccccc4)nc(C(Cl)Cl)n3n2)cc1 | -47.1% (active) | 60.3% | -68.3% (active) | -48.2% (active) | -10.7% (active) | -87.6% (active) | -90.6% (active) | -83.6% (active)
20 | COc1ccc(OC)c(/C=C2\Oc3cc(OCCCN4CCCC4)ccc3C2=O)c1 | 92.6% | 87.9% | 91.2% | 55.9% | 55.7% | 46.1% | 87.3% | 73.6%
21 | COc1cccc(/C=C/C(=O)Nc2cc(OC)c3c(c2)OCO3)c1 | 94.7% | 108% | 78.9% | 107% | 102% | 100% | 97% | 89.1%
22 | CCC(=O)Oc1ccc(/C(=C(/C)Cc2cccc(OC)c2)c2ccc(OCCN(C)C)cc2)cc1 | 86.7% | 95.7% | 9.82% (active) | 74.2% | 45.1% | 71.8% | 95.1% | 86.3%
23 | CCCCCCCCCCCC(=O)NCCC[N+](C)(C)CC(=O)[O-] | 92% | 85.5% | 88.7% | 109% | 99.8% | 89.9% | 96% | 86.6%
24 | Cc1ccc(S(=O)(=O)C2=C3C(=C(c4ccccc4)c4ccccc43)CN(S(=O)(=O)c3ccc(C)cc3)C2)cc1 | 12% | -1.45% (active) | 74.2% | -17.7% (active) | 37.6% | 8.4% (active) | 88.9% | 64.1%
25 | N/C(=N\C(N)=N\c1nc2ccccc2s1)c1cccc(Br)c1 | 52.1% | 79.1% | 93.8% | 102% | 77.4% | 61.2% | 108% | 66.5%
26 | COc1cccc(-c2nc3sccn3c2-c2ccnc(NCCCNS(=O)(=O)c3ccc(C(F)(F)F)cc3)c2)c1 | 23.7% | 54.6% | 36.8% | 68.5% | 31.1% | 41.9% | 72.2% | 57.2%
